Changes are numbered by the printed parent chain.
Legend:
Assay in all cases: PBM; 200 nM protein, PBS
Conditions in all cases: dsDNA, one strand shown
MSX2 [1] = biological target: MSX2 (Homo sapiens, UniProt P35548 130-214, R199I)
MSX2 [2] = biological target: MSX2 (Homo sapiens, UniProt P35548 130-214)
MSX2 [3] = biological target: MSX2 (Homo sapiens, UniProt P35548 130-214, F161Y)
VAX1 [4] = biological target: VAX1 (Homo sapiens, UniProt Q5SQQ9 86-172)
VAX1 [5] = biological target: VAX1 (Homo sapiens, UniProt Q5SQQ9 86-172, T142I)
VAX1 [6] = biological target: VAX1 (Homo sapiens, UniProt Q5SQQ9 86-172, K157R)
HOXA2 = HOXA2 (Homo sapiens, UniProt O43364 129-215, R185K)
NKX2-6 [7] = biological target: T1, NKX2-6 (Homo sapiens, UniProt A6NCS4 118-204)
T1 sequence: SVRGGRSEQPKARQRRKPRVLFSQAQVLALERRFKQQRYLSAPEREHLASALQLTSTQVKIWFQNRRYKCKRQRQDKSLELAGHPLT

NKX2-6 [8] = biological target: T2, NKX2-6 (Homo sapiens, UniProt A6NCS4 118-204, F151L)
T2 sequence: T1 sequence with F34L

ALX3 [9] = biological target: ALX3 (Homo sapiens, UniProt O95076 139-225, N203Q)
ALX3 [10] = biological target: ALX3 (Homo sapiens, UniProt O95076 139-225)
ALX3 [11] = biological target: ALX3 (Homo sapiens, UniProt O95076 139-225, L168Q)
ALX3 [12] = biological target: ALX3 (Homo sapiens, UniProt O95076 139-225, L168V)
ALX3 [13] = biological target: ALX3 (Homo sapiens, UniProt O95076 139-225, N203S)
Chain of ALX3 (Homo sapiens, UniProt O95076 139-225, N203S) (O95076 139-225 N203S): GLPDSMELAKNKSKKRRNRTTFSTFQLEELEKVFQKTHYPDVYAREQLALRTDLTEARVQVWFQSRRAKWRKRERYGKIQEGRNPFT

Chain of MSX2 (Homo sapiens, UniProt P35548 130-214, F161Y) (P35548 130-214 F161Y): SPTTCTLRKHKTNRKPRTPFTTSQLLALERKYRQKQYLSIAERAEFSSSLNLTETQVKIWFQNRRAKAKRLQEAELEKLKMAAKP
Chain of VAX1 (Homo sapiens, UniProt Q5SQQ9 86-172, K157R) (Q5SQQ9 86-172 K157R): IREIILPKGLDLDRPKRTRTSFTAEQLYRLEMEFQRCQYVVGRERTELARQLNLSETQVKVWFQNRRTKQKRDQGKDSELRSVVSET
Chain of MSX2 (Homo sapiens, UniProt P35548 130-214, R199I) (P35548 130-214 R199I): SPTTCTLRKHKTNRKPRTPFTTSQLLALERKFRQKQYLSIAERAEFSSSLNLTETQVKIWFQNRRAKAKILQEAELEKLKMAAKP
Chain of VAX1 (Homo sapiens, UniProt Q5SQQ9 86-172) (Q5SQQ9 86-172): as the sequence (Q5SQQ9 86-172 K157R) above, with R72K counted along it
Chain of VAX1 (Homo sapiens, UniProt Q5SQQ9 86-172, T142I) (Q5SQQ9 86-172 T142I): as the sequence (Q5SQQ9 86-172 K157R) above, with T57I, R72K counted along it
Chain of MSX2 (Homo sapiens, UniProt P35548 130-214) (P35548 130-214): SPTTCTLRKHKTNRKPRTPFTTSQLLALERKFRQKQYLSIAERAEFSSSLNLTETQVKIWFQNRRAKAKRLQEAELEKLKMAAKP
Chain of HOXA2 (O43364 129-215 R185K): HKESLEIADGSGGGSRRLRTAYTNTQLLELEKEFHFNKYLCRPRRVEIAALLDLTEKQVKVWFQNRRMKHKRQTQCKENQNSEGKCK
Chain of ALX3 (Homo sapiens, UniProt O95076 139-225, L168V) (O95076 139-225 L168V): as the sequence (O95076 139-225 N203S) above, with L30V, S65N counted along it
Chain of ALX3 (Homo sapiens, UniProt O95076 139-225, L168Q) (O95076 139-225 L168Q): as the sequence (O95076 139-225 N203S) above, with L30Q, S65N counted along it
Chain of ALX3 (Homo sapiens, UniProt O95076 139-225, N203Q) (O95076 139-225 N203Q): as the sequence (O95076 139-225 N203S) above, with S65Q counted along it
Chain of ALX3 (Homo sapiens, UniProt O95076 139-225) (O95076 139-225): as the sequence (O95076 139-225 N203S) above, with S65N counted along it

CACGGTCG was tested, and the binding signal (MSX2 [1]) was 9.6 upbm affinity estimate (log intensity, higher = more binding, comparable within an allelic series), the binding signal (MSX2 [2]) was 9.56 upbm affinity estimate (log intensity, higher = more binding, comparable within an allelic series) and the binding signal (MSX2 [3]) was 9.58 upbm affinity estimate (log intensity, higher = more binding, comparable within an allelic series).

With GAAGCAGC the binding signal (MSX2 [1]) was 9.64 upbm affinity estimate (log intensity, higher = more binding, comparable within an allelic series), the binding signal (MSX2 [2]) was 9.57 upbm affinity estimate (log intensity, higher = more binding, comparable within an allelic series) and the binding signal (VAX1 [4]) was 7.06 upbm affinity estimate (log intensity, higher = more binding, comparable within an allelic series). The binding signal (MSX2 [3]) was 9.57 upbm affinity estimate (log intensity, higher = more binding, comparable within an allelic series), the binding signal (VAX1 [5]) was 7.19 upbm affinity estimate (log intensity, higher = more binding, comparable within an allelic series) and the binding signal (VAX1 [6]) was 6.96 upbm affinity estimate (log intensity, higher = more binding, comparable within an allelic series).

In the case of CCTGACTC, the binding signal (MSX2 [1]) is reported as 9.6 upbm affinity estimate (log intensity, higher = more binding, comparable within an allelic series), the binding signal (MSX2 [2]) is reported as 9.49 upbm affinity estimate (log intensity, higher = more binding, comparable within an allelic series) and the binding signal (MSX2 [3]) is reported as 9.54 upbm affinity estimate (log intensity, higher = more binding, comparable within an allelic series).

In the case of GAGCCGAC, the binding signal (MSX2 [1]) is reported as 9.44 upbm affinity estimate (log intensity, higher = more binding, comparable within an allelic series), the binding signal (MSX2 [2]) is reported as 9.46 upbm affinity estimate (log intensity, higher = more binding, comparable within an allelic series) and the binding signal (VAX1 [4]) is reported as 7.12 upbm affinity estimate (log intensity, higher = more binding, comparable within an allelic series). The binding signal (MSX2 [3]) was 9.31 upbm affinity estimate (log intensity, higher = more binding, comparable within an allelic series), the binding signal (VAX1 [5]) was 7.21 upbm affinity estimate (log intensity, higher = more binding, comparable within an allelic series) and the binding signal (VAX1 [6]) was 7.3 upbm affinity estimate (log intensity, higher = more binding, comparable within an allelic series).

For GTAATCAA, the binding signal (MSX2 [1]) was 11.1 upbm affinity estimate (log intensity, higher = more binding, comparable within an allelic series) and the binding signal (HOXA2) was 13.1 upbm affinity estimate (log intensity, higher = more binding, comparable within an allelic series).

In the case of ATAATCAC, the binding signal (MSX2 [1]) is reported as 11.1 upbm affinity estimate (log intensity, higher = more binding, comparable within an allelic series).

With AAATATTT the binding signal (MSX2 [1]) was 10.7 upbm affinity estimate (log intensity, higher = more binding, comparable within an allelic series), the binding signal (MSX2 [2]) was 11.1 upbm affinity estimate (log intensity, higher = more binding, comparable within an allelic series) and the binding signal (MSX2 [3]) was 11 upbm affinity estimate (log intensity, higher = more binding, comparable within an allelic series).

For ATGATTAC, the binding signal (MSX2 [1]) was 10.9 upbm affinity estimate (log intensity, higher = more binding, comparable within an allelic series).

In the case of GCCAGGAC, the binding signal (MSX2 [1]) is reported as 9.69 upbm affinity estimate (log intensity, higher = more binding, comparable within an allelic series), the binding signal (MSX2 [2]) is reported as 9.71 upbm affinity estimate (log intensity, higher = more binding, comparable within an allelic series) and the binding signal (MSX2 [3]) is reported as 9.76 upbm affinity estimate (log intensity, higher = more binding, comparable within an allelic series).

CAGGGCCA was tested, and the binding signal (MSX2 [1]) was 9.52 upbm affinity estimate (log intensity, higher = more binding, comparable within an allelic series), the binding signal (MSX2 [2]) was 9.57 upbm affinity estimate (log intensity, higher = more binding, comparable within an allelic series) and the binding signal (MSX2 [3]) was 9.56 upbm affinity estimate (log intensity, higher = more binding, comparable within an allelic series).

With GGCCAGCA the binding signal (MSX2 [1]) was 9.48 upbm affinity estimate (log intensity, higher = more binding, comparable within an allelic series), the binding signal (NKX2-6 [7]) was 9.51 upbm affinity estimate (log intensity, higher = more binding, comparable within an allelic series) and the binding signal (MSX2 [2]) was 9.54 upbm affinity estimate (log intensity, higher = more binding, comparable within an allelic series). The binding signal (VAX1 [4]) was 7.05 upbm affinity estimate (log intensity, higher = more binding, comparable within an allelic series), the binding signal (NKX2-6 [8]) was 9.32 upbm affinity estimate (log intensity, higher = more binding, comparable within an allelic series) and the binding signal (MSX2 [3]) was 9.57 upbm affinity estimate (log intensity, higher = more binding, comparable within an allelic series). The binding signal (VAX1 [5]) was 7.11 upbm affinity estimate (log intensity, higher = more binding, comparable within an allelic series) and the binding signal (VAX1 [6]) was 7.17 upbm affinity estimate (log intensity, higher = more binding, comparable within an allelic series).

ATTAAGAA was tested, and the binding signal (MSX2 [1]) was 11.3 upbm affinity estimate (log intensity, higher = more binding, comparable within an allelic series), the binding signal (MSX2 [2]) was 12 upbm affinity estimate (log intensity, higher = more binding, comparable within an allelic series) and the binding signal (MSX2 [3]) was 11.7 upbm affinity estimate (log intensity, higher = more binding, comparable within an allelic series).

For AGCGGCCT, the binding signal (MSX2 [1]) was 9.45 upbm affinity estimate (log intensity, higher = more binding, comparable within an allelic series), the binding signal (MSX2 [2]) was 9.32 upbm affinity estimate (log intensity, higher = more binding, comparable within an allelic series) and the binding signal (MSX2 [3]) was 9.44 upbm affinity estimate (log intensity, higher = more binding, comparable within an allelic series).

For AGGCGTGA, the binding signal (MSX2 [1]) was 9.57 upbm affinity estimate (log intensity, higher = more binding, comparable within an allelic series), the binding signal (MSX2 [2]) was 9.37 upbm affinity estimate (log intensity, higher = more binding, comparable within an allelic series) and the binding signal (MSX2 [3]) was 9.36 upbm affinity estimate (log intensity, higher = more binding, comparable within an allelic series).

With TCCGCGGA the binding signal (MSX2 [1]) was 9.48 upbm affinity estimate (log intensity, higher = more binding, comparable within an allelic series), the binding signal (MSX2 [2]) was 9.54 upbm affinity estimate (log intensity, higher = more binding, comparable within an allelic series) and the binding signal (VAX1 [4]) was 7.16 upbm affinity estimate (log intensity, higher = more binding, comparable within an allelic series). For the same sequence, the binding signal (MSX2 [3]) was 9.53 upbm affinity estimate (log intensity, higher = more binding, comparable within an allelic series), the binding signal (VAX1 [5]) was 7.5 upbm affinity estimate (log intensity, higher = more binding, comparable within an allelic series) and the binding signal (VAX1 [6]) was 7.45 upbm affinity estimate (log intensity, higher = more binding, comparable within an allelic series).

For CCACTGGC, the binding signal (MSX2 [1]) was 9.65 upbm affinity estimate (log intensity, higher = more binding, comparable within an allelic series), the binding signal (MSX2 [2]) was 9.69 upbm affinity estimate (log intensity, higher = more binding, comparable within an allelic series) and the binding signal (MSX2 [3]) was 9.68 upbm affinity estimate (log intensity, higher = more binding, comparable within an allelic series).

In the case of AATTTTTA, the binding signal (MSX2 [1]) is reported as 11.1 upbm affinity estimate (log intensity, higher = more binding, comparable within an allelic series), the binding signal (MSX2 [2]) is reported as 11.9 upbm affinity estimate (log intensity, higher = more binding, comparable within an allelic series) and the binding signal (MSX2 [3]) is reported as 11.6 upbm affinity estimate (log intensity, higher = more binding, comparable within an allelic series).

For GCTCCAGC, the binding signal (MSX2 [1]) was 9.46 upbm affinity estimate (log intensity, higher = more binding, comparable within an allelic series), the binding signal (ALX3 [9]) was 7.72 upbm affinity estimate (log intensity, higher = more binding, comparable within an allelic series) and the binding signal (MSX2 [2]) was 9.45 upbm affinity estimate (log intensity, higher = more binding, comparable within an allelic series). For the same sequence, the binding signal (ALX3 [10]) was 7.57 upbm affinity estimate (log intensity, higher = more binding, comparable within an allelic series), the binding signal (ALX3 [11]) was 7.7 upbm affinity estimate (log intensity, higher = more binding, comparable within an allelic series) and the binding signal (ALX3 [12]) was 7.6 upbm affinity estimate (log intensity, higher = more binding, comparable within an allelic series). The binding signal (MSX2 [3]) was 9.5 upbm affinity estimate (log intensity, higher = more binding, comparable within an allelic series) and the binding signal (ALX3 [13]) was 7.72 upbm affinity estimate (log intensity, higher = more binding, comparable within an allelic series).

For AATTACTG, the binding signal (MSX2 [1]) was 12.1 upbm affinity estimate (log intensity, higher = more binding, comparable within an allelic series), the binding signal (MSX2 [2]) was 13.3 upbm affinity estimate (log intensity, higher = more binding, comparable within an allelic series) and the binding signal (MSX2 [3]) was 12.9 upbm affinity estimate (log intensity, higher = more binding, comparable within an allelic series).

For GATGATTA, the binding signal (MSX2 [1]) was 11.1 upbm affinity estimate (log intensity, higher = more binding, comparable within an allelic series).

For CGACAATA, the binding signal (MSX2 [1]) was 10.5 upbm affinity estimate (log intensity, higher = more binding, comparable within an allelic series), the binding signal (MSX2 [2]) was 11 upbm affinity estimate (log intensity, higher = more binding, comparable within an allelic series) and the binding signal (MSX2 [3]) was 10.9 upbm affinity estimate (log intensity, higher = more binding, comparable within an allelic series).

With CACCAGCC the binding signal (MSX2 [1]) was 9.46 upbm affinity estimate (log intensity, higher = more binding, comparable within an allelic series), the binding signal (MSX2 [2]) was 9.42 upbm affinity estimate (log intensity, higher = more binding, comparable within an allelic series) and the binding signal (MSX2 [3]) was 9.47 upbm affinity estimate (log intensity, higher = more binding, comparable within an allelic series).

CGCTCAGC was tested, and the binding signal (MSX2 [1]) was 9.48 upbm affinity estimate (log intensity, higher = more binding, comparable within an allelic series), the binding signal (MSX2 [2]) was 9.57 upbm affinity estimate (log intensity, higher = more binding, comparable within an allelic series) and the binding signal (MSX2 [3]) was 9.59 upbm affinity estimate (log intensity, higher = more binding, comparable within an allelic series).

For CATACTAA, the binding signal (MSX2 [1]) was 10.4 upbm affinity estimate (log intensity, higher = more binding, comparable within an allelic series), the binding signal (MSX2 [2]) was 10.7 upbm affinity estimate (log intensity, higher = more binding, comparable within an allelic series) and the binding signal (MSX2 [3]) was 10.6 upbm affinity estimate (log intensity, higher = more binding, comparable within an allelic series).

GCAATCAA was tested, and the binding signal (MSX2 [1]) was 10.9 upbm affinity estimate (log intensity, higher = more binding, comparable within an allelic series).

For GATAATCA, the binding signal (MSX2 [1]) was 10.9 upbm affinity estimate (log intensity, higher = more binding, comparable within an allelic series).

GGTAATCA was tested, and the binding signal (MSX2 [1]) was 11 upbm affinity estimate (log intensity, higher = more binding, comparable within an allelic series) and the binding signal (HOXA2) was 13.3 upbm affinity estimate (log intensity, higher = more binding, comparable within an allelic series).

— PMC11006913
